Test results from PubChem BioAssay (NCATS).
Inconclusive results are not listed. Activity calls are given as the source filed them. Unless noted, calls come from the whole dose curve; as a rule, active = well fitted curve in the direction sought with a large enough effect; inconclusive = small, poorly fitted or top-dose-only effect, or another doubt; inactive = no such curve, though single readings can be large; an effect the other way counts as inactive or inconclusive.

Key:
[1] = target: ATP-dependent 6-phosphofructokinase (Trypanosoma brucei brucei) (UniProt O15648); assay: qHTS Assay to Find Inhibitors of T. brucei phosphofructokinase: hit validation (AID 492961);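 note: luminescence reports ADP formed as PFK phosphorylates fructose-6-phosphate with ATP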
Outline: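 Reaction: 0.1 M triethanolamine pH 8.0, 5 mM MgCl2, F6P 0.5 mM, ATP 0.1 mM, PFK 1.25 nM, 45 min RT. Read-out: ADP-Glo luminescence. Analysis: concentration-response fits, classed by r2 and efficacy.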

[2] = target: Ubiquitin carboxyl-terminal hydrolase 1 (Homo sapiens) (UniProt O94782); assay: Inhibitors of USP1/UAF1: Pilot qHTS (AID 504865);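 note: rhodamine fluorescence freed from ubiquitin-rhodamine substrate followed over time; top concentration of the series differs between compounds; nearly all actives have a fitted effect of over 35% in size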
Outline: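 In 50mM HEPES pH 7.8 containing 0.5mM EDTA, 1mM TCEP, 0.1 mg/ml BSA and 0.01% Tween-20, 1nM USP1/UAF1 is exposed to compound for 15 min, then Ub-Rho (150nM final) is added and fluorescence is read over time.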

[3] = target: Luciferin 4-monooxygenase (Photinus pyralis) (UniProt P08659); assay: Biochemical firefly luciferase enzyme assay for NPC (AID 624030);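 note: purified P. pyralis luciferase at 10 nM with luciferin and ATP substrate; nearly all actives have a fitted effect of over 70% in size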
Outline: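 Counter-screen for direct inhibition of the luciferase enzyme by approved-drug library compounds, run at 10 nM enzyme in 50 mM Tris acetate (final). Luminescence was read within 5 min of enzyme-buffer addition and normalized to PTC124 versus DMSO (0%).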

[4] = S16 Schwann cell viability assay (CellTiter-Glo assay) (AID 624031);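 note: cellular ATP luminescence as a viability measure; nearly all actives have a fitted effect of over 70% in size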
Outline: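 Untransfected S16 rat Schwann cells; compound 24 h, 37 °C/5% CO2; CellTiter-Glo ATP luminescence. % activity vs no-cell wells and DMSO controls (0%); concentration-effect curves classed by r2, response magnitude, activity.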

[5] = S16 Schwann cell PMP22 intronic element firefly luciferase assay (AID 624032); note: nearly all actives have a fitted effect of over 30% in size
Outline: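 Rat S16 Schwann cells stably carrying a PMP22 intronic element-driven Fluc reporter were seeded overnight, then exposed to compounds for 24 h at 37 °C. Luminescence was normalized to PTC124 (positive control) and DMSO (0% activity).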

[6] = S16 Schwann cell PMP22 intronic element beta-lactamase assay (AID 624044; calls by dose curve; note: nearly all actives have a fitted effect of over 15% in size)
Outline: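 Beta-lactamase reporter under a PMP22 intronic regulatory element in stable S16 rat Schwann cells; 24 h compound exposure. 460 nm blue signal normalized between DMSO (0%) and potassium clavulanate, with 535 nm FRET tracking viability; curves classed by r2 and response.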

[7] = target: Rap guanine nucleotide exchange factor 3 (Homo sapiens) (UniProt O95398); assay: Confirmatory qHTS for antagonist of cAMP-regulated guanine nucleotide exchange factor 3 (EPAC1) (AID 1645880); conditions: EPAC1 Rap1B-BODIPY-GDP exchange, fluorescence; activity, negative = inhibition: at 115 µM (top of the series); note: nearly all actives have a fitted effect of over 55% in size
Outline: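 Released BODIPY-GDP fluoresces less than Rap1-bound BODIPY-GDP; the signal is followed at 480/540 nm at 5-min intervals over 30 min, after 5 min at room temperature. Reactions contain 100 nM EPAC1, 250 nM RAP1B-BODIPY-GDP and 50 uM GDP; results are normalized to ATA and DMSO.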

[8] = target: Rap guanine nucleotide exchange factor 3 (Homo sapiens) (UniProt O95398); assay: Confirmatory qHTS for agonist of cAMP-regulated guanine nucleotide exchange factor 3 (EPAC1) (AID 1645881);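 note: EPAC1 catalysed release of BODIPY-GDP from Rap1B seen as fluorescence loss; nearly all actives have a fitted effect of over 75% in size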
[9] = target: Rap guanine nucleotide exchange factor 3 (Homo sapiens) (UniProt O95398); assay: Counterscreen qHTS for antagonist of cAMP-regulated guanine nucleotide exchange factor 3 (EPAC1) (AID 1645888)
Outline: (§1)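 Measured: fluorescence of BODIPY-GDP bound to Rap1B, which falls as exchange proceeds. Conditions include 50 uM competing GDP, 5 and 30 min reads, and a later cAMP challenge for antagonist detection.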

[10] = target: Rap guanine nucleotide exchange factor 3 (Homo sapiens) (UniProt O95398); assay: Counterscreen qHTS for agonist of cAMP-regulated guanine nucleotide exchange factor 3 (EPAC1) (AID 1645889); note: nearly all actives have a fitted effect of over 40% in size
Outline: as §1

[11] = qHTS profiling for inhibitors of Plasmodium falciparum proliferation (AID 504749); note: nearly all actives have a fitted effect of over 60% in size; note: potency is the fitted concentration of half-maximal effect; conditions: P. falciparum in erythrocytes, SYBR Green DNA, 72 h; parasite line A
Outline: (§2)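 Quantitative HTS: compounds pinned into medium, infected erythrocytes added (0.3% parasitemia, 2.5% hematocrit), 72 h culture at 37 C under 5% CO2. Saponin/Triton lysis with SYBR Green I, overnight RT, then fluorescence read.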

7G8 = assay: as above; conditions: P. falciparum in erythrocytes, SYBR Green DNA, 72 h; series mostly up to 28.7 µM
Outline: as §2

AA1029 = assay: as above; conditions: P. falciparum in erythrocytes, SYBR Green DNA, 72 h; series mostly up to 28.7 µM
Outline: as §2

AS120 = assay: as above; conditions: P. falciparum in erythrocytes, SYBR Green DNA, 72 h; series mostly up to 28.7 µM
Outline: as §2

ATS189 = assay: as above; conditions: P. falciparum in erythrocytes, SYBR Green DNA, 72 h; series mostly up to 28.7 µM
Outline: as §2

ATS95 = assay: as above; conditions: P. falciparum in erythrocytes, SYBR Green DNA, 72 h; series mostly up to 28.7 µM
Outline: as §2

C2A = assay: as above; conditions: P. falciparum in erythrocytes, SYBR Green DNA, 72 h; series mostly up to 28.7 µM
Outline: as §2

CP185 = assay: as above; conditions: P. falciparum in erythrocytes, SYBR Green DNA, 72 h; series mostly up to 28.7 µM
Outline: as §2

CP191 = assay: as above; conditions: P. falciparum in erythrocytes, SYBR Green DNA, 72 h; series mostly up to 28.7 µM
Outline: as §2

CP192 = assay: as above; conditions: P. falciparum in erythrocytes, SYBR Green DNA, 72 h; series mostly up to 28.7 µM
Outline: as §2

CP194 = assay: as above; conditions: P. falciparum in erythrocytes, SYBR Green DNA, 72 h; series mostly up to 28.7 µM
Outline: as §2

CP217 = assay: as above; conditions: P. falciparum in erythrocytes, SYBR Green DNA, 72 h; series mostly up to 28.7 µM
Outline: as §2

CP237 = assay: as above; conditions: P. falciparum in erythrocytes, SYBR Green DNA, 72 h; series mostly up to 28.7 µM
Outline: as §2

CP238 = assay: as above; conditions: P. falciparum in erythrocytes, SYBR Green DNA, 72 h; series mostly up to 28.7 µM
Outline: as §2

CP247 = assay: as above; conditions: P. falciparum in erythrocytes, SYBR Green DNA, 72 h; series mostly up to 28.7 µM
Outline: as §2

CP252 = assay: as above; conditions: P. falciparum in erythrocytes, SYBR Green DNA, 72 h; series mostly up to 28.7 µM
Outline: as §2

CP256 = assay: as above; conditions: P. falciparum in erythrocytes, SYBR Green DNA, 72 h; series mostly up to 28.7 µM
Outline: as §2

CP260 = assay: as above; conditions: P. falciparum in erythrocytes, SYBR Green DNA, 72 h; series mostly up to 28.7 µM
Outline: as §2

CP262 = assay: as above; conditions: P. falciparum in erythrocytes, SYBR Green DNA, 72 h; series mostly up to 28.7 µM
Outline: as §2

CP265 = assay: as above; conditions: P. falciparum in erythrocytes, SYBR Green DNA, 72 h; series mostly up to 28.7 µM
Outline: as §2

CP269 = assay: as above; conditions: P. falciparum in erythrocytes, SYBR Green DNA, 72 h; series mostly up to 28.7 µM
Outline: as §2

CP286 = assay: as above; conditions: P. falciparum in erythrocytes, SYBR Green DNA, 72 h; series mostly up to 28.7 µM
Outline: as §2

CP297 = assay: as above; conditions: P. falciparum in erythrocytes, SYBR Green DNA, 72 h; series mostly up to 28.7 µM
Outline: as §2

CP335 = assay: as above; conditions: P. falciparum in erythrocytes, SYBR Green DNA, 72 h; series mostly up to 28.7 µM
Outline: as §2

DFO2036 = assay: as above; conditions: P. falciparum in erythrocytes, SYBR Green DNA, 72 h; series mostly up to 28.7 µM
Outline: as §2

DIV14 = assay: as above; conditions: P. falciparum in erythrocytes, SYBR Green DNA, 72 h; series mostly up to 28.7 µM
Outline: as §2

DIV17 = assay: as above; conditions: P. falciparum in erythrocytes, SYBR Green DNA, 72 h; series mostly up to 28.7 µM
Outline: as §2

Dd2 = assay: as above; conditions: P. falciparum in erythrocytes, SYBR Green DNA, 72 h; series mostly up to 28.7 µM
Outline: as §2

ECU = assay: as above; conditions: P. falciparum in erythrocytes, SYBR Green DNA, 72 h; series mostly up to 28.7 µM
Outline: as §2

FAB9 = assay: as above; conditions: P. falciparum in erythrocytes, SYBR Green DNA, 72 h; series mostly up to 28.7 µM
Outline: as §2

GB4 = assay: as above; conditions: P. falciparum in erythrocytes, SYBR Green DNA, 72 h; series mostly up to 28.7 µM
Outline: as §2

ICS = assay: as above; conditions: P. falciparum in erythrocytes, SYBR Green DNA, 72 h; series mostly up to 28.7 µM
Outline: as §2

JCK = assay: as above; conditions: P. falciparum in erythrocytes, SYBR Green DNA, 72 h; series mostly up to 28.7 µM
Outline: as §2

N140 = assay: as above; conditions: P. falciparum in erythrocytes, SYBR Green DNA, 72 h; series mostly up to 28.7 µM
Outline: as §2

P93_24 = assay: as above; conditions: P. falciparum in erythrocytes, SYBR Green DNA, 72 h; series mostly up to 28.7 µM
Outline: as §2

P94_40 = assay: as above; conditions: P. falciparum in erythrocytes, SYBR Green DNA, 72 h; series mostly up to 28.7 µM
Outline: as §2

PC49 = assay: as above; conditions: P. falciparum in erythrocytes, SYBR Green DNA, 72 h; series mostly up to 28.7 µM
Outline: as §2

SC27B = assay: as above; conditions: P. falciparum in erythrocytes, SYBR Green DNA, 72 h; series mostly up to 28.7 µM
Outline: as §2

TAB109 = assay: as above; conditions: P. falciparum in erythrocytes, SYBR Green DNA, 72 h; series mostly up to 28.7 µM
Outline: as §2

TAB113 = assay: as above; conditions: P. falciparum in erythrocytes, SYBR Green DNA, 72 h; series mostly up to 28.7 µM
Outline: as §2

TAB165 = assay: as above; conditions: P. falciparum in erythrocytes, SYBR Green DNA, 72 h; series mostly up to 28.7 µM
Outline: as §2

W2 = assay: as above; conditions: P. falciparum in erythrocytes, SYBR Green DNA, 72 h; series mostly up to 28.7 µM
Outline: as §2

Measured: Potency

Rap guanine nucleotide exchange factor 3 (Homo sapiens), sequence (O95398 whole entry, looked up): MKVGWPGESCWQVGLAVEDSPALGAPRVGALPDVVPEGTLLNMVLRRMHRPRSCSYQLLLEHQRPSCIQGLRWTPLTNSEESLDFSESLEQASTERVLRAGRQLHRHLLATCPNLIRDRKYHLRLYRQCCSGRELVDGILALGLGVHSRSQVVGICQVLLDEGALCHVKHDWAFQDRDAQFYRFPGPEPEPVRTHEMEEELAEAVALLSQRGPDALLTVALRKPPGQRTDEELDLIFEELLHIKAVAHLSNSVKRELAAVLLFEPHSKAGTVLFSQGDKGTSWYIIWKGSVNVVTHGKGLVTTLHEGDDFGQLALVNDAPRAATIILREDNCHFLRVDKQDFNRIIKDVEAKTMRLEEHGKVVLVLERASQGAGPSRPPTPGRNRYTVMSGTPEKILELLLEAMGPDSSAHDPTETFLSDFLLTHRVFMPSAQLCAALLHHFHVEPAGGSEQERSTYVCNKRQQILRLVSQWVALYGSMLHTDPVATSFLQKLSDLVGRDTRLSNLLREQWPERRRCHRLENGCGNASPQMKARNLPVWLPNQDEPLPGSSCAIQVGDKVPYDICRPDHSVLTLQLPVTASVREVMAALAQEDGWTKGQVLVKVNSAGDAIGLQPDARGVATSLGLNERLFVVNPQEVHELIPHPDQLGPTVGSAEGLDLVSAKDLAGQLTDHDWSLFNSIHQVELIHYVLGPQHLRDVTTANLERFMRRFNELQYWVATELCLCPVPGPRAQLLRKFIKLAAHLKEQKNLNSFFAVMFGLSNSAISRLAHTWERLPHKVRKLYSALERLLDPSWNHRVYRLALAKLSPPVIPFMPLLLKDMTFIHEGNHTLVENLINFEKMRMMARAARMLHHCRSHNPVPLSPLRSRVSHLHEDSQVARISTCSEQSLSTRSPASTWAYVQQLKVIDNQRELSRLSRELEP
Luciferin 4-monooxygenase (Photinus pyralis), sequence (P08659 whole entry, looked up): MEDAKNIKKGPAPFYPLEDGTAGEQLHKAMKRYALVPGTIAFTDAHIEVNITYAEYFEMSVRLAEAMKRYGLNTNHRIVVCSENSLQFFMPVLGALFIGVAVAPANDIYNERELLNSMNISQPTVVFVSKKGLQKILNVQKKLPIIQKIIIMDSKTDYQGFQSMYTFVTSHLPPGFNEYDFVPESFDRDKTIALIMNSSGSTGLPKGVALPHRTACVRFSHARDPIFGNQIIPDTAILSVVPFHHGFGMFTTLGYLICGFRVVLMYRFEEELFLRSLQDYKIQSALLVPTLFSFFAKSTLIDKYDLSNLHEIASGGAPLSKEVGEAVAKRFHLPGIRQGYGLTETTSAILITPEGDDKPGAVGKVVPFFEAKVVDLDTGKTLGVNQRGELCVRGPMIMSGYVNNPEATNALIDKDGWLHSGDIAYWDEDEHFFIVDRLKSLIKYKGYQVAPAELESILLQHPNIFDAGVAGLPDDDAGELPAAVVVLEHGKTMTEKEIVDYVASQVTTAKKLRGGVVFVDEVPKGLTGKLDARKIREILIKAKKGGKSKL
ATP-dependent 6-phosphofructokinase (Trypanosoma brucei brucei), sequence (O15648 whole entry, looked up): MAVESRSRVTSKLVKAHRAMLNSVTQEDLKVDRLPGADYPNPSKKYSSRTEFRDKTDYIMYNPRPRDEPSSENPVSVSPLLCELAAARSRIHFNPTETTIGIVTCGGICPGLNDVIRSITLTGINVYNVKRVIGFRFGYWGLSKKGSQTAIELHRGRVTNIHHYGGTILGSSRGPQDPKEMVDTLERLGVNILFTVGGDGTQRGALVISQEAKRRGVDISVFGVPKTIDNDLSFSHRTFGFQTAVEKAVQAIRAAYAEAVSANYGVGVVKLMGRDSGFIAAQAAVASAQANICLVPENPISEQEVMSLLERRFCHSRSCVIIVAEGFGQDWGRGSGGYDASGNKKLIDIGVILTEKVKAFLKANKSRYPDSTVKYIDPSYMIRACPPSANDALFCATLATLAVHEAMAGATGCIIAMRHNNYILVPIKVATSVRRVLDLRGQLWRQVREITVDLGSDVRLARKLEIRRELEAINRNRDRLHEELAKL
Ubiquitin carboxyl-terminal hydrolase 1 (Homo sapiens), sequence (O94782 whole entry, looked up): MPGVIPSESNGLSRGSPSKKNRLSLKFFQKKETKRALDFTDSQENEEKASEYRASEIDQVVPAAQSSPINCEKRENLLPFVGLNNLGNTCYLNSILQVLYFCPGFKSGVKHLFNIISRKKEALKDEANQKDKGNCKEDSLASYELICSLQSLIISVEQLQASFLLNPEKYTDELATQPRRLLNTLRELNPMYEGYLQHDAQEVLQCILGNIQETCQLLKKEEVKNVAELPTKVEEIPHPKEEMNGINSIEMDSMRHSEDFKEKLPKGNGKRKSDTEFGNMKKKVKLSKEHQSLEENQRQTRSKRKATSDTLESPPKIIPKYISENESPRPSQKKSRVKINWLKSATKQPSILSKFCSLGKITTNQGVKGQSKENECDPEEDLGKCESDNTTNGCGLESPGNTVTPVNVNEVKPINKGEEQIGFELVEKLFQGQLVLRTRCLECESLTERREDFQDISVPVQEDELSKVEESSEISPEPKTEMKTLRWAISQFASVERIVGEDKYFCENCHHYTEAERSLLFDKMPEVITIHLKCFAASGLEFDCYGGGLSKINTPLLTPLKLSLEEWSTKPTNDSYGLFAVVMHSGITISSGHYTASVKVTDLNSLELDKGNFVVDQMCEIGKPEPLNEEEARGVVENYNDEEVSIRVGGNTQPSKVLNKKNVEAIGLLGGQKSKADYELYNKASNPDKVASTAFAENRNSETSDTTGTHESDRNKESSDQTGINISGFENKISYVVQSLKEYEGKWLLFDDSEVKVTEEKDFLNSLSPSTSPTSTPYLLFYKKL

C=C[C@]1(C)C[C@@H](OC(=O)CSCCN(CC)CC)[C@]2(C)C(C)CC[C@]3(CCC(=O)[C@H]32)[C@@H](C)[C@@H]1O (some centres not stated)
active: [11] 10 µM | 7G8 11.2 µM | AA1029 5.01 µM | AS120 10 µM | ATS189 8.91 µM | ATS95 7.94 µM | C2A 11.2 µM | CP185 5.01 µM | CP191 7.94 µM | CP194 7.57 µM | CP217 10 µM | CP237 8.91 µM | CP238 11.2 µM | CP247 6.31 µM | CP252 7.08 µM | CP256 8.91 µM | CP260 5.62 µM | CP265 8.91 µM | CP269 6.75 µM | CP286 3.55 µM | CP297 6.75 µM | CP335 5.36 µM | DFO2036 10 µM | DIV14 15.1 µM | DIV17 13.5 µM | Dd2 3.16 µM | ECU 12.6 µM | GB4 6.75 µM | ICS 3.98 µM | N140 8.91 µM | P93_24 5.01 µM | P94_40 4.47 µM | SC27B 7.94 µM | TAB109 3.98 µM | TAB113 11.2 µM | TAB165 7.08 µM | W2 2.13 µM
inactive: [1] | [2] | [3] | [4] | [5] | [6] | [7] | [8] | [9] | [10] | CP192 | CP262 | FAB9 | JCK | PC49
